From PubChem BioAssay AID720550 (National Center for Advancing Translational Sciences (NCATS), 2013)
Inconclusive results are not listed. Active and inactive are the calls of the source. Calls follow the shape of the dose curve; as a rule, active = well fitted curve in the direction sought with a large enough effect; inconclusive = small, poorly fitted or top-dose-only effect, or another doubt; inactive = no such curve, though single readings can be large or run the other way.

Experiment: qHTS for Inhibitors of Bloom's syndrome helicase (BLM): Thiazole Orange DNA Binding Counterscreen for SAR.
Description: Human RecQ DNA helicases participate in maintenance of genome stability and DNA repair. While other types of helicases have been explored as targets for drug development, members of the RecQ family have remained less well characterized. Mutations of the Bloom helicase gene have been associated with the rare human genetic disease called Bloom syndrome. […] Moreover, identified inhibitors can be used in cells and animal models to examine the consequences of inhibition on the survival of cancer cells where it has been shown that BLM plays an important role.
A fluorescence-based, biochemical assay in 1536 well format was developed to evaluate inhibition of BLM DNA unwinding activity. This assay was used to screen the MLPCN library. The resulting compounds were subjected to orthogonal and secondary biochemical assays to triage the initial hits, to classify compounds based on mode of action and to derive structure activity relationships (SARs) of candidate effectors. The Thiazole Orange (ThO) DNA binding (TO-binding) is used to eliminate inhibitors that operate via nonspecific DNA binding. […]
Compounds were added to a 4 uL mixture of 50 nM DNA and 100 nM ThO via pintool transfer. The fluorescence signal (excitation 480 nm, emission 530 nm) was measured after 15 min incubation at room temperature using the ViewLux CCD imager.

Row | SMILES | outcome
1 | N#Cc1ccc(NC(=O)Nc2nnc(-c3ccncc3)s2)cc1Cl | inactive
2 | N#Cc1ccc(NC(=O)Nc2nnc(-c3ccncc3)s2)cc1C(F)(F)F | inactive
